This is part of a sample that, as a whole, favours compounds with a hit. Of some 83,000 tested, about 20% had one in any assay.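 How to read the values: 0–100, growth inhibition (40 = 60% inhibited); 0, no net growth; -100 to 0, cell death (-40 = 40% of starting cells died; -100 = all dead).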 Calls of active or inactive are those of the source. How the source made its calls: active means growth percent below 10; inactive means the rest.
Columns and labels:
Experiment in all cases: NCI-60 one-dose screen, 48 h (100 = growth as untreated, 0 = no growth, -100 = all killed)
Details in all cases: 10 µM unless noted
NCI-H23 lung = tested on: NCI-H23 lung
NCI-H226 lung = tested on: NCI-H226 lung
NCI-H322M lung = tested on: NCI-H322M lung
HOP-62 NSCLC = tested on: HOP-62 NSCLC
NCI-H460 lung = tested on: NCI-H460 lung
HOP-92 NSCLC = tested on: HOP-92 NSCLC
NCI-H522 lung = tested on: NCI-H522 lung
A549/ATCC NSCLC = tested on: A549/ATCC NSCLC
786-0 renal = tested on: 786-0 renal
COLO 205 colon = tested on: COLO 205 colon

Measured: growth

COc1cc2nc3c(=O)n(CCN(C)C)cnn3c(=O)c2cc1OC
inactive: NCI-H23 lung 95.9% | NCI-H226 lung 103% | NCI-H322M lung 95.2% | HOP-62 NSCLC 101% | NCI-H460 lung 105% | HOP-92 NSCLC 100% | NCI-H522 lung 89% | A549/ATCC NSCLC 105% | 786-0 renal 105% | COLO 205 colon 102%

O=C1Nc2ccc(Cl)cc2/C1=N/c1nc(-c2ccc(F)cc2)cs1
inactive: NCI-H23 lung 44% | NCI-H226 lung 75% | NCI-H322M lung 65.7% | HOP-62 NSCLC 54.1% | NCI-H460 lung 34.1% | HOP-92 NSCLC 34.3% | NCI-H522 lung 20.7% | A549/ATCC NSCLC 43.6% | 786-0 renal 47.3% | COLO 205 colon 31.4%

FC(F)(F)c1ccc2c(Nc3cccc(C4CC(c5ccccc5)=NN4c4ccc(Cl)cc4)c3)ccnc2c1 (stereo not given)
inactive: NCI-H23 lung 61% | NCI-H226 lung 68.1% | NCI-H322M lung 68.7% | HOP-62 NSCLC 60.2% | NCI-H460 lung 59.1% | HOP-92 NSCLC 47.5% | NCI-H522 lung 50.2% | A549/ATCC NSCLC 72.4% | 786-0 renal 77.1% | COLO 205 colon 58.1%

COc1ccc(C2CC(c3ccc(OC)cc3O)=NN2c2ccc(S(N)(=O)=O)cc2)cc1 (stereo not given)
inactive: NCI-H23 lung 65.6% | NCI-H226 lung 59.9% | NCI-H322M lung 59.4% | HOP-62 NSCLC 83.2% | NCI-H460 lung 14% | HOP-92 NSCLC 20.7% | NCI-H522 lung 34% | A549/ATCC NSCLC 21.7% | 786-0 renal 38.5% | COLO 205 colon 29.5%

Cc1cccc(NC(=O)c2sc3nc4c(cc3c2N)CN(Cc2ccccc2)CC4)c1C
active: COLO 205 colon -0.373%
inactive: NCI-H23 lung 51.3% | NCI-H226 lung 60% | NCI-H322M lung 40.4% | HOP-62 NSCLC 32.3% | NCI-H460 lung 12.5% | HOP-92 NSCLC 35.2% | NCI-H522 lung 11.3% | A549/ATCC NSCLC 31.1% | 786-0 renal 31.9%

COc1ccccc1N1CCN(CCCOc2ccc(C(=O)/C=C3/C(=O)Nc4ccccc43)cc2)CC1
inactive: NCI-H23 lung 45.3% | NCI-H226 lung 53% | NCI-H322M lung 88.7% | HOP-62 NSCLC 38.2% | NCI-H460 lung 66.4% | HOP-92 NSCLC 18.2% | NCI-H522 lung 65.9% | A549/ATCC NSCLC 76% | 786-0 renal 45.7% | COLO 205 colon 65.5%

COc1ccc2oc(=O)cc(-c3nc4ccc(N)cc4[nH]3)c2c1
inactive: NCI-H23 lung 84% | NCI-H226 lung 72% | NCI-H322M lung 86.2% | HOP-62 NSCLC 70.8% | NCI-H460 lung 102% | HOP-92 NSCLC 80.2% | NCI-H522 lung 64.1% | A549/ATCC NSCLC 90% | 786-0 renal 96.8% | COLO 205 colon 84.9%

Cc1cccc(C)c1NCc1nnc(-c2ccco2)o1
inactive: NCI-H23 lung 89% | NCI-H226 lung 80.5% | NCI-H322M lung 91.1% | HOP-62 NSCLC 80.2% | NCI-H460 lung 97% | HOP-92 NSCLC 83.4% | NCI-H522 lung 72.8% | A549/ATCC NSCLC 86.8% | 786-0 renal 105% | COLO 205 colon 103%

CN1CCN(S(=O)(=O)O[C@@H]2C(=O)N(c3cc4c5ccccc5ccc4c4ccccc34)[C@H]2c2ccc(F)cn2)CC1
inactive: NCI-H23 lung 90.6% | NCI-H226 lung 91.2% | NCI-H322M lung 87.4% | HOP-62 NSCLC 86.6% | NCI-H460 lung 98% | HOP-92 NSCLC 65.3% | NCI-H522 lung 70.3% | A549/ATCC NSCLC 83.4% | 786-0 renal 79.8% | COLO 205 colon 96.7%

COc1cc(NCC(=O)Nc2cc(Nc3cccc(C(F)(F)F)c3)ncn2)c(Cl)c(OC)c1Cl
inactive: NCI-H23 lung 91.9% | NCI-H226 lung 94.9% | NCI-H322M lung 101% | HOP-62 NSCLC 87.6% | NCI-H460 lung 103% | HOP-92 NSCLC 92.7% | NCI-H522 lung 67.8% | A549/ATCC NSCLC 81.2% | 786-0 renal 97.2% | COLO 205 colon 104%

O=C(O)CCNC1CCCCC1
inactive: NCI-H23 lung 90.4% | NCI-H226 lung 93.9% | NCI-H322M lung 115% | HOP-62 NSCLC 91.6% | NCI-H460 lung 99.3% | HOP-92 NSCLC 100% | NCI-H522 lung 79.7% | A549/ATCC NSCLC 102% | 786-0 renal 101% | COLO 205 colon 95.8%

CC[C@]12C=CCN3CC[C@@]4(c5cc(NC(=O)CCC(=O)O[C@H]6CC[C@H]7[C@@H]8CC[C@H]9CC(=O)CC[C@]9(C)[C@H]8CC[C@]67C)c(OC)cc5N(C)[C@H]4[C@@](O)(C(=O)OC)[C@@H]1OC(C)=O)[C@@H]32
inactive: NCI-H23 lung 89.7% | NCI-H226 lung 70.9% | NCI-H322M lung 99% | HOP-62 NSCLC 95.6% | NCI-H460 lung 64.5% | HOP-92 NSCLC 52.4% | NCI-H522 lung 63.6% | A549/ATCC NSCLC 56.7% | 786-0 renal 74.7% | COLO 205 colon 69.1%

O=C(O)COc1ccc2c(=O)c3sc4c(=O)c5ccccc5c(=O)c4c3c(=O)c2c1
active: NCI-H23 lung -39.6% | NCI-H322M lung -96.5% | HOP-62 NSCLC -81.1% | NCI-H460 lung -63.2% | A549/ATCC NSCLC -44.8% | COLO 205 colon -46.2%
inactive: NCI-H226 lung 28.6% | HOP-92 NSCLC 104% | NCI-H522 lung 10.9% | 786-0 renal 70.9%

O=C(Nc1cc(=O)[nH]c(=O)[nH]1)C(Cl)Cl
inactive: NCI-H23 lung 107% | NCI-H226 lung 102% | NCI-H322M lung 95.5% | HOP-62 NSCLC 106% | NCI-H460 lung 109% | HOP-92 NSCLC 98.8% | NCI-H522 lung 90.3% | A549/ATCC NSCLC 97.4% | 786-0 renal 107% | COLO 205 colon 122%

CCOC(=O)/C(=C/c1c(-c2ccccc2)[nH]c2ccccc12)C(=O)c1ccc(Cl)cc1
inactive: NCI-H23 lung 55% | NCI-H226 lung 71.3% | NCI-H322M lung 78.6% | HOP-62 NSCLC 48% | NCI-H460 lung 33.1% | HOP-92 NSCLC 13.5% | NCI-H522 lung 19.8% | A549/ATCC NSCLC 39.6% | 786-0 renal 26.5% | COLO 205 colon 63.2%

N#Cc1c(-c2ccc(F)cc2)c(C#N)c2c(C#N)c(N)nn2c1N
inactive: NCI-H23 lung 96.9% | NCI-H226 lung 82.2% | NCI-H322M lung 97.5% | HOP-62 NSCLC 81% | NCI-H460 lung 98.7% | HOP-92 NSCLC 76.9% | NCI-H522 lung 85.7% | A549/ATCC NSCLC 92% | 786-0 renal 94.2% | COLO 205 colon 98.4%

O=Cc1[nH]c(Sc2ccccc2)c2ccccc12
inactive: NCI-H23 lung 67.2% | NCI-H226 lung 66.9% | NCI-H322M lung 91.7% | HOP-62 NSCLC 85.6% | NCI-H460 lung 90.5% | HOP-92 NSCLC 45.7% | NCI-H522 lung 107% | A549/ATCC NSCLC 96.1% | 786-0 renal 81.1% | COLO 205 colon 64.8%

c1ccc2nc(N3CCOCC3)c(N3CCCCC3)nc2c1
inactive: NCI-H23 lung 95.6% | NCI-H226 lung 95.8% | NCI-H322M lung 95.9% | HOP-62 NSCLC 94.1% | NCI-H460 lung 105% | HOP-92 NSCLC 84.5% | NCI-H522 lung 85.3% | A549/ATCC NSCLC 96.9% | 786-0 renal 102% | COLO 205 colon 110%

CCOC(=O)c1c(-c2ccc(O)cc2)c(C#N)c2c(C#N)c(N)nn2c1N
inactive: NCI-H23 lung 72.6% | NCI-H226 lung 69.3% | NCI-H322M lung 95.1% | HOP-62 NSCLC 66.6% | NCI-H460 lung 74.3% | HOP-92 NSCLC 41.7% | NCI-H522 lung 39.2% | A549/ATCC NSCLC 80.7% | 786-0 renal 93% | COLO 205 colon 74.6%

O=[N+]([O-])c1ccc(Oc2ccc(-c3ccccc3)cc2)cc1
inactive: NCI-H23 lung 85.3% | NCI-H226 lung 76.7% | NCI-H322M lung 100% | HOP-62 NSCLC 92.1% | NCI-H460 lung 92.9% | HOP-92 NSCLC 74.3% | NCI-H522 lung 67.5% | A549/ATCC NSCLC 91.5% | 786-0 renal 84.6% | COLO 205 colon 109%

O=C(/C(=C\c1c(-c2ccccc2)[nH]c2ccccc12)S(=O)(=O)c1ccccc1)c1ccccc1
inactive: NCI-H23 lung 47.9% | NCI-H226 lung 53.6% | NCI-H322M lung 67.6% | HOP-62 NSCLC 64.5% | NCI-H460 lung 37.8% | A549/ATCC NSCLC 44.6% | 786-0 renal 68.1% | COLO 205 colon 70.8%
active: HOP-92 NSCLC -4.34% | NCI-H522 lung -12.2%

CCOC(=O)C(=Cc1c(-c2ccccc2)[nH]c2ccccc12)C(=O)OCC
active: HOP-92 NSCLC -5.04% | NCI-H522 lung -33.7%
inactive: NCI-H23 lung 50.7% | NCI-H226 lung 60.1% | NCI-H322M lung 81.3% | HOP-62 NSCLC 75.9% | NCI-H460 lung 21.5% | A549/ATCC NSCLC 40.3% | 786-0 renal 90.4% | COLO 205 colon 58.7%

COc1cc(/C=N/Nc2nc(-c3ccc(F)cc3)c(C#N)c(N3CCOCC3)n2)ccc1O
inactive: NCI-H23 lung 108% | NCI-H226 lung 97.8% | NCI-H322M lung 97.4% | HOP-62 NSCLC 104% | NCI-H460 lung 102% | HOP-92 NSCLC 80% | NCI-H522 lung 99.3% | A549/ATCC NSCLC 89.6% | 786-0 renal 82% | COLO 205 colon 101%

COc1ccc(-n2nc(C(=O)NCC(=O)O)nc2-c2ccccc2)cc1
inactive: NCI-H23 lung 107% | NCI-H226 lung 105% | NCI-H322M lung 98.1% | HOP-62 NSCLC 108% | NCI-H460 lung 116% | HOP-92 NSCLC 97.1% | NCI-H522 lung 82.5% | A549/ATCC NSCLC 97.8% | 786-0 renal 102% | COLO 205 colon 124%

Nc1c(C(=O)Nc2cccc3ccccc23)sc2nc3c(cc12)CCCCCC3
active: NCI-H522 lung -37.1% | COLO 205 colon -2.61%
inactive: NCI-H23 lung 47.8% | NCI-H226 lung 70.6% | NCI-H322M lung 48.1% | HOP-62 NSCLC 38.8% | NCI-H460 lung 11.2% | HOP-92 NSCLC 52.9% | A549/ATCC NSCLC 20.1% | 786-0 renal 26.4%

CN(C)[C@@H]1C(=O)C(C(N)=O)=C(O)[C@@]2(O)C(=O)C3=C(O)c4c(O)cc(CN5CCc6ccccc6C5)c(Cl)c4C[C@H]3C[C@@H]12
active: NCI-H23 lung -73.8% | NCI-H226 lung -70.8% | NCI-H322M lung -87.2% | HOP-62 NSCLC -85.4% | NCI-H460 lung -68.7% | HOP-92 NSCLC -82.8% | NCI-H522 lung -79.3% | A549/ATCC NSCLC -85.4% | 786-0 renal -83.8% | COLO 205 colon -78.3%

Source: PubChem BioAssay (NCI)
